Results filed as inconclusive are left out. Active and inactive are the calls of the source. Unless noted, calls follow the shape of the dose curve; as a rule, active = well fitted curve in the direction sought with a large enough effect in the repeat runs; inconclusive = weak or mixed curves; inactive = no such curve, though single readings can be large; an effect the other way counts as inactive or inconclusive.
Columns and labels:
[1] = qHTS assay to identify small molecule agonists of the RXR signaling pathway - cell viability counter screen (AID 1159529); also: series mostly up to about 77 µM; nearly all actives have a fitted effect of over 50% in size
In short: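 Cell viability is measured by CellTiter-Glo luminescence, 30 min at room temperature, in wells already read for beta-lactamase. Engineered HEK 293T cells (RXR-alpha-UAS-bla) are dosed 16 hr at 37 C. Tetraoctyl ammonium bromide serves as positive control.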

[2] = qHTS assay to identify small molecule antagonists of the retinoid acid receptor (RAR) signaling pathway - cell viability counter screen (AID 1159551); also: nearly all actives have a fitted effect of over 35% in size
In short: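 Cytotoxicity counter screen in C3RL4 cells: 6 h compound exposure with 1 uM retinol (final), viability from cellular ATP by luminescence.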

[3] = qHTS assay to identify small molecule antagonists of the retinoic acid receptor (RAR) signaling pathway (AID 1159552; also: nearly all actives have a fitted effect of over 50% in size)
In short: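 Quantitative HTS in C3RL4 RARE-luciferase reporter cells. Compounds were added with 1 uM (final) retinol; luminescence was read after 6 hr.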

[4] = qHTS assay to identify small molecule agonists of the retinoic acid receptor (RAR) signaling pathway (AID 1159553); also: potency is read from the fitted curve at half-maximal effect
In short: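 Agonist activity was scored in C3RL4 cells bearing a retinoic acid response element luciferase construct. Cells were treated with compounds for 6 hr at 37 C, and luciferase signal was measured as luminescence.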

[5] = qHTS assay to identify small molecule antagonists of the estrogen related receptor (ERR) signaling pathway from Tox21 library - cell viability counter screen (AID 1224834); also: nearly all actives have a fitted effect of over 30% in size; also: potency is read from the fitted curve at half-maximal effect
In short: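 Cytotoxicity of test substances is gauged in the same ERR cells used for the antagonist screen, after 17.5 h of compound treatment at 37 C, by CellTiter-Fluor fluorescence measured after 30 min.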

[6] = target: Luciferin 4-monooxygenase (Photinus pyralis) (UniProt P08659); assay: qHTS assay to identify small molecule inhibitors of firefly luciferase (AID 1224835); also: nearly all actives have a fitted effect of over 25% in size; also: potency is read from the fitted curve at half-maximal effect; as to activity change, negative = inhibition: series mostly up to about 120 µM
In short: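 Quantitative HTS format; KM concentrations of both substrates. Purified P. pyralis FLuc activity quantified from luminescence images.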

[7] = qHTS assay to identify small molecule agonists of the constitutive androstane receptor (CAR) signaling pathway - cell viability counter screen (AID 1224836); also: nearly all actives have a fitted effect of over 45% in size; also: potency is read from the fitted curve at half-maximal effect; as to viability change, negative = cytotoxic: series mostly up to about 92 µM
In short: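 Counter screen multiplexed with the CAR reporter readout: HepG2 cells co-transfected with hCAR and the CYP2B6-2.2kb construct receive a 15-concentration compound series and 0.75 uM PK11195 (final), then CellTiter-Fluor fluorescence is read after 23 h.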

[8] = qHTS assay to identify small molecule antagonists of the constitutive androstane receptor (CAR) signaling pathway - cell viability counter screen (AID 1224837); also: nearly all actives have a fitted effect of over 45% in size; also: potency is read from the fitted curve at half-maximal effect; as to activity change, negative = cytotoxicity: series mostly up to about 92 µM
In short: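 Multiplexed cytotoxicity read-out for the CAR antagonist screen: double-stable HepG2-CYP2B6-hCAR cells co-treated with 50 nM CITCO (final) and compound over 15 concentrations, incubated 23 hr, then assessed by CellTiter-Fluor fluorescence.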

[9] = qHTS assay to identify small molecule antagonists of the estrogen related receptor signaling pathway with the pleiotropic PPARgamma coactivator (PGC) from Tox21 10K library - cell viability counter screen (AID 1224840; active = well fitted cell-killing curve with a large enough effect in the repeat runs, not every such curve was filed as active; also: nearly all actives have a fitted effect of over 40% in size; also: potency is read from the fitted curve at half-maximal effect)
In short: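 Step one, plate 2,000 PGC/ERR cells per well; step two, incubate 6 h at 37 C/5% CO2; step three, pin-transfer compounds; step four, incubate 17.5 h; step five, add CellTiter-Fluor and read fluorescence after 30 min.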

[10] = target: Nuclear receptor subfamily 1 group I member 3 (Homo sapiens) (UniProt Q14994); assay: qHTS assay to identify small molecule agonists of the constitutive androstane receptor (CAR) signaling pathway (AID 1224839); also: series mostly up to about 92 µM; nearly all actives have a fitted effect of over 15% in size
In short: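 A 15-concentration quantitative screen uses HepG2 cells co-transfected stably with human CAR and CYP2B6-2.2kb reporter. Treatment lasts 24 h with 0.75 uM PK11195 final present; ONE-Glo luminescence is the signal.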

[11] = target: Nuclear receptor subfamily 1 group I member 3 (Homo sapiens) (UniProt Q14994); assay: qHTS assay to identify small molecule antagonists of the constitutive androstane receptor (CAR) signaling pathway (AID 1224838); also: nearly all actives have a fitted effect of over 40% in size
In short: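 Compounds were titrated across 15 concentrations onto HepG2 cells double-stably expressing hCAR and a CYP2B6-2.2kb reporter, together with 50 nM CITCO (final). After 24 h at 37 C, luciferase activity was measured by luminescence.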

[12] = qHTS assay to identify small molecule agonists of the estrogen related receptor signaling pathway with the pleiotropic PPARgamma coactivator (PGC) from Tox21 10K library (AID 1224842); also: nearly all actives have a fitted effect of over 15% in size; also: potency is read from the fitted curve at half-maximal effect
In short: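 PGC/ERR reporter cells (NTP line) were seeded 2,000 per well, rested 6 h at 37 C/5% CO2, then pin-dosed with compounds in DMSO for 18 h at 37 C; luciferase read by One-Glo luminescence after 30 min at room temperature.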

[13] = qHTS assay to identify small molecule antagonists of the estrogen related receptor signaling pathway with the pleiotropic PPARgamma coactivator (PGC) from Tox21 10K library (AID 1224841; call rule not given here; also: series mostly up to about 92 µM; actives are mostly falling curves and most rising ones were filed inactive; nearly all actives have a fitted effect of over 50% in size)
In short: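 Antagonism in this quantitative HTS is taken from loss of luciferase signal in PGC/ERR cells. Cells (2,000/well) are treated with compounds in DMSO after a 6 h settling period and read by One-Glo luminescence after 18 h.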
% is scaled to controls: 0 for no effect and ±100 for the full control effect.

Sequence of Nuclear receptor subfamily 1 group I member 3 (Homo sapiens) (Q14994 whole entry, looked up): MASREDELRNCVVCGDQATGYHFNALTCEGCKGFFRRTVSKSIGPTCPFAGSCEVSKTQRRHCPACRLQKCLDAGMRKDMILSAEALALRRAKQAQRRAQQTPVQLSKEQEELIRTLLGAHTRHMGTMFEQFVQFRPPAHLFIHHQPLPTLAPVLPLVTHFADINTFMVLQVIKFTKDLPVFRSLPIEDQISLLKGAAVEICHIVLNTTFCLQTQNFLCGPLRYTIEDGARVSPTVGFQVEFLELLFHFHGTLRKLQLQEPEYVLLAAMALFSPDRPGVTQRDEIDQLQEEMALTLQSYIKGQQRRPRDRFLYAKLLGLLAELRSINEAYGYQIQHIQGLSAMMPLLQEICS
Sequence of Luciferin 4-monooxygenase (Photinus pyralis) (P08659 whole entry, looked up): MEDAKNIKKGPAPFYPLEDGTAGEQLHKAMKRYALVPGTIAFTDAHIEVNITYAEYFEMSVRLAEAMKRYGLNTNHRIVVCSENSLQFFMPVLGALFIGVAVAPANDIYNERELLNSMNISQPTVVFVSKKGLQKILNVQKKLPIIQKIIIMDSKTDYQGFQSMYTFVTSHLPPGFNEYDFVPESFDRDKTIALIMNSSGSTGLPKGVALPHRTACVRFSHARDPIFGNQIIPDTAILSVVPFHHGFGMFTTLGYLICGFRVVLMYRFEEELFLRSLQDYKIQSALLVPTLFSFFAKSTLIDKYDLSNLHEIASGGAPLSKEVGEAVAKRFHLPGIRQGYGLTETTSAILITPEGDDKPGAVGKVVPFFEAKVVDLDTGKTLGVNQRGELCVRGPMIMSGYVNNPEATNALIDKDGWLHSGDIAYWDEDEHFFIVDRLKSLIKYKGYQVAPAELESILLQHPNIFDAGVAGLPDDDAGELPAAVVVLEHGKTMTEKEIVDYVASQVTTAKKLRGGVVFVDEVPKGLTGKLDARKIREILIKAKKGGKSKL

CCCc1ccc(OC)cc1
inactive: Potency [1] | outcome [2] | outcome [3] | Potency [4] | Potency [5] | Potency [6] | Potency [7] | Potency [8] | Potency [9]

Cc1cc(C)n(CO)n1
inactive: Potency [1] | outcome [2] | outcome [3] | Potency [4] | Potency [5] | Potency [6] | Potency [7] | Potency [8] | Potency [9]

O=[N+]([O-])c1ccc(Cl)cc1Cl
inactive: Potency [1] | outcome [2] | outcome [3] | Potency [4] | Potency [5] | Potency [6] | Potency [7] | Potency [8] | Potency [10] | Potency [9]

COc1ccc(/C=C/S(=O)(=O)NC(=O)c2ccc(C)cc2Cl)cc1
active: Potency [6] 79.6 µM
inactive: Potency [1] | outcome [2] | outcome [3] | Potency [4] | Potency [5] | Potency [7] | Potency [8] | Potency [9]

Nc1ncnc2c1ncn2[C@@H]1O[C@H](CO)[C@@H](O)[C@H]1O
inactive: Potency [1] | outcome [2] | outcome [3] | Potency [4] | Potency [5] | Potency [6] | Potency [7] | Potency [8] | Potency [9]

Cc1ccc2c(Cl)cc(Cl)c(O)c2n1
inactive: Potency [1] | outcome [2] | outcome [3] | Potency [4] | Potency [5] | Potency [6] | Potency [7] | Potency [8] | Potency [9]

CS(C)=O
inactive: Potency [1] | outcome [2] | outcome [3] | Potency [4] | Potency [5] | Potency [6] | Potency [7] | Potency [8] | Potency [9]

Cc1c(N=C=O)cccc1N=C=O
inactive: Potency [1] | outcome [2] | outcome [3] | Potency [4] | Potency [5] | Potency [6] | Potency [7] | Potency [8] | Potency [10] | Potency [9]

Oc1ccc(Oc2ccccc2)cc1
inactive: Potency [1] | outcome [2] | outcome [3] | Potency [4] | Potency [5] | Potency [6] | Potency [7] | Potency [8] | Potency [9]

C=CC(=O)NC(C)(C)C
inactive: Potency [1] | outcome [2] | outcome [3] | Potency [4] | Potency [5] | Potency [6] | Potency [7] | Potency [8] | Potency [11] | Potency [10] | Potency [9]

C/C(=C(\CCO)SS/C(CCO)=C(\C)N(C=O)Cc1cnc(C)nc1N)N(C=O)Cc1cnc(C)nc1N
inactive: Potency [1] | outcome [2] | outcome [3] | Potency [4] | Potency [5] | Potency [6] | Potency [7] | Potency [8] | Potency [9] | Potency [12]

O=C1c2ccccc2C(=O)C1c1ccc2cc(S(=O)(=O)O)cc(S(=O)(=O)O)c2n1
active: Potency [5] 29.5 µM | Potency [6] 30.6 µM | Potency [7] 66.1 µM | Potency [8] 52.5 µM | Potency [9] 33.1 µM
inactive: Potency [1] | outcome [2] | outcome [3] | Potency [11] | Potency [12]

CCCCCCCCCCCCSCCOCCO
inactive: Potency [1] | outcome [2] | outcome [3] | Potency [4] | Potency [5] | Potency [6] | Potency [7] | Potency [8] | Potency [9] | Potency [12]

CCCC(=O)OCc1ccccc1
inactive: Potency [1] | outcome [2] | outcome [3] | Potency [4] | Potency [5] | Potency [6] | Potency [7] | Potency [8] | Potency [9] | Potency [13] | Potency [12]

Nc1ccc(-c2ccc(F)cc2)cc1
inactive: Potency [1] | outcome [2] | outcome [3] | Potency [5] | Potency [7] | Potency [8] | Potency [11] | Potency [9]
active: Potency [6] 31.7 µM | Potency [12] 5.45 µM

CCCCCCCCCCCCCCCCCCCl
inactive: activity change, negative = cytotoxicity [1] 3.39% [at 6.97 µM] | activity change, negative = cytotoxicity [2] -1.45% [at 8.39 µM] | activity, negative = inhibition [3] -19.9% [at 8.39 µM] | activation [4] -0.984% [at 8.36 µM] | viability change, negative = cytotoxic [5] -0.218% [at 8.39 µM] | activity change, negative = inhibition [6] 2.69% [at 10.5 µM] | viability change, negative = cytotoxic [7] 3.36% [at 8.39 µM] | activity change, negative = cytotoxicity [8] 3.1% [at 8.39 µM] | viability change, negative = cytotoxic [9] 10.7% [at 8.39 µM] | activity, negative = inhibition [13] 20.1% [at 8.39 µM] | activation [12] 1.05% [at 8.39 µM]

C=C(C)C(=O)OCCCCCCCCCCOC(=O)C(=C)C
inactive: Potency [1] | outcome [2] | outcome [3] | Potency [5] | Potency [6] | Potency [7] | Potency [8] | Potency [11] | Potency [10] | Potency [9] | Potency [12]

COc1cc(CNC(=O)CCCC/C=C/C(C)C)ccc1O
inactive: Potency [1] | outcome [2] | outcome [3] | Potency [5] | Potency [6] | Potency [7] | Potency [8] | Potency [11] | Potency [9]

COC(=O)/C=C/C(C)=C\C=C\C(C)=C\C=C\C=C(C)\C=C\C=C(C)\C=C\C(=O)O
inactive: Potency [1] | outcome [2] | outcome [3] | Potency [7] | Potency [8] | Potency [9] | Potency [12]
active: Potency [4] 61.1 µM

CCC1=C(C)CN(C(=O)NCCc2ccc(S(=O)(=O)NC(=O)NC3CCC(C)CC3)cc2)C1=O (stereo not drawn)
inactive: Potency [1] | outcome [2] | outcome [3] | Potency [4] | Potency [5] | Potency [6] | Potency [7] | Potency [8] | Potency [9] | Potency [13] | Potency [12]

COc1cc(C)c(Cc2cnc(N)nc2N)cc1OC
inactive: Potency [1] | outcome [2] | outcome [3] | Potency [5] | Potency [6] | Potency [7] | Potency [8] | Potency [11] | Potency [10] | Potency [9] | Potency [13] | Potency [12]

C1=COCCC1
inactive: Potency [1] | outcome [2] | outcome [3] | Potency [4] | Potency [5] | Potency [6] | Potency [7] | Potency [8] | Potency [9]

N#CCCCC(C#N)CCC#N (stereo not drawn)
inactive: Potency [1] | outcome [2] | outcome [3] | Potency [4] | Potency [5] | Potency [6] | Potency [7] | Potency [8] | Potency [9] | Potency [13] | Potency [12]

CCCN(C1CCN(C(=O)C2CCNCC2)CC1)[C@@H]1CCc2ccc(OC)cc2C1
inactive: Potency [1] | outcome [2] | outcome [3] | Potency [4] | Potency [5] | Potency [6] | Potency [10] | Potency [9] | Potency [12]

O=C(O)CNc1ccccc1
inactive: Potency [1] | outcome [2] | outcome [3] | Potency [5] | Potency [6] | Potency [7] | Potency [8] | Potency [11] | Potency [10] | Potency [9] | Potency [13] | Potency [12]

— PubChem BioAssay (Tox21)
